In PubChem BioAssay one finds inhibition data, which are given here for 14 compounds.

A number with no mark means an inactive call. Active and inactive are the calls of the source. Cut-off read from the data, not from the text of the source, unless noted: active = inhibition above about 44%; inactive = the rest.

Experiment [1] deals with Nuclear receptor coactivator 3 (Homo sapiens) (UniProt Q9Y6Q9). The experiment can be described thus: SRC3 coactivator transcriptional activity inhibitors, confirmation, cell-based, luminescence, quadruplicate (AID 588792;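 active = mean inhibition over 43.08%, the solvent-only control mean plus 3 SD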;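 note: 0% = DMSO treated cells and 100% = gossypol at 36 µM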). Conditions: HEK293 GAL4-SRC3 luciferase reporter, at 3.6 µM, hits give high values. On the technique in general: Reporter assays use an easily measured gene product as a stand-in for the process of interest.

Experiment [2] has as its system transactivating tegument protein VP16 (Human herpesvirus 1), Gal4-VP16 luciferase reporter. As to the kind of experiment: VP16 transactivation inhibitors, counter-screen for SRC3 inhibitor project, cell-based, luminescence, high throughput (AID 588794; in the data active = inhibition above about 30%). The conditions noted are these: mammalian cells, VP16-driven luciferase reporter luminescence; at 3.6 µM; hits give high values. Background: Counterscreens check selectivity or assay interference.

Experiment [3] deals with Nuclear receptor coactivator 1 (Homo sapiens) (UniProt Q15788). As to the kind of experiment: SRC1 coactivator transcriptional activity inhibitors, confirmation, cell-based, luminescence, quadruplicate (AID 588820;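 active = mean inhibition above 46.68%, the untreated control wells mean plus 3 SD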;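 note: 0% = DMSO wells and 100% = gossypol 36 µM treated wells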). The conditions noted are these: HEK293 GAL4-SRC1 luciferase reporter, at 3.6 µM, hits give high values.
A short description of experiment [4]: VP16 transactivation inhibitors, counter-screen for SRC1 inhibitor project, cell-based, luminescence, high throughput (AID 588824; in the data active = inhibition above about 25%). Conditions: cell-based VP16 transactivation luciferase luminescence; at 3.6 µM; hits give high values.
Experiment [5] is described as follows: StAR promoter reporter inhibitors, counter-screen for LRH-1 inverse agonist project, cell-based, luminescence, high throughput (AID 651611; in the data active = inhibition above about 28%). Conditions: StAR promoter luciferase reporter counterscreen, at 3.6 µM, hits give high values.
For experiment [6], the target named is Nuclear receptor subfamily 5 group A member 2 (Homo sapiens) (UniProt O00482). As to the kind of experiment: LRH-1 (NR5A2) inverse agonists, retest, confirmation, cell-based, luminescence (AID 651613; in the data active = inhibition above about 42%;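 note: HEK293T cells co-transfected with LRH-1 and StAR promoter luciferase reporter; 0% = vehicle wells and 100% = parental cells lacking receptor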). Conditions: cell-based LRH-1 luciferase reporter, inverse agonism; at 3.6 µM; hits give high values.
The target in experiment [7] is Steroidogenic factor 1 (Homo sapiens) (UniProt Q13285). The experiment can be described thus: SF1 (NR5A1) inverse agonists, counter-screen for LRH-1 inverse agonist project, cell-based, luminescence, high throughput (AID 651614).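 Note: cells cotransfected with StAR promoter reporter and SF1 expression vector; 0% = vehicle on cells with receptor and 100% = vehicle on cells lacking receptor.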 Conditions: cell-based SF1 luciferase reporter, at 3.6 µM, hits give high values.
Experiment [8] is described as follows: VP16 transactivation reporter inhibitors, counter-screen for LRH-1 inverse agonist project, cell-based, luminescence, high throughput (AID 651615; in the data active = inhibition above about 33%). The conditions noted are these: Gal4-VP16 luciferase reporter cells, at 3.6 µM, hits give high values.
For experiment [9], the system named is transactivating tegument protein VP16 (Human herpesvirus 1). The experiment can be described thus: VP16 transactivation reporter inhibitors, counter-screen for SRC2 inhibitor project, cell-based, luminescence, single concentration (AID 652007; in the data active = inhibition above about 36%). Conditions: cell-based VP16 transactivation luciferase reporter, at 8.9 µM, hits give high values.
Experiment [10] has as its target Nuclear receptor coactivator 2 (Homo sapiens) (UniProt Q15596). The experiment can be described thus: SRC2 coactivator transcriptional activity inhibitors, confirmation, cell-based, luminescence, HEK293, triplicate (AID 652008;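 active = mean inhibition above 46.5%, the solvent-only control mean plus 3 SD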;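 note: 0% = DMSO-treated cells and 100% = Gossypol at 36 µM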). Conditions: HEK293 GAL4-SRC2 luciferase reporter, at 8.9 µM, hits give high values.

Chain of Nuclear receptor coactivator 2 (Homo sapiens) (Q15596 whole entry, looked up, the tested form may be a part): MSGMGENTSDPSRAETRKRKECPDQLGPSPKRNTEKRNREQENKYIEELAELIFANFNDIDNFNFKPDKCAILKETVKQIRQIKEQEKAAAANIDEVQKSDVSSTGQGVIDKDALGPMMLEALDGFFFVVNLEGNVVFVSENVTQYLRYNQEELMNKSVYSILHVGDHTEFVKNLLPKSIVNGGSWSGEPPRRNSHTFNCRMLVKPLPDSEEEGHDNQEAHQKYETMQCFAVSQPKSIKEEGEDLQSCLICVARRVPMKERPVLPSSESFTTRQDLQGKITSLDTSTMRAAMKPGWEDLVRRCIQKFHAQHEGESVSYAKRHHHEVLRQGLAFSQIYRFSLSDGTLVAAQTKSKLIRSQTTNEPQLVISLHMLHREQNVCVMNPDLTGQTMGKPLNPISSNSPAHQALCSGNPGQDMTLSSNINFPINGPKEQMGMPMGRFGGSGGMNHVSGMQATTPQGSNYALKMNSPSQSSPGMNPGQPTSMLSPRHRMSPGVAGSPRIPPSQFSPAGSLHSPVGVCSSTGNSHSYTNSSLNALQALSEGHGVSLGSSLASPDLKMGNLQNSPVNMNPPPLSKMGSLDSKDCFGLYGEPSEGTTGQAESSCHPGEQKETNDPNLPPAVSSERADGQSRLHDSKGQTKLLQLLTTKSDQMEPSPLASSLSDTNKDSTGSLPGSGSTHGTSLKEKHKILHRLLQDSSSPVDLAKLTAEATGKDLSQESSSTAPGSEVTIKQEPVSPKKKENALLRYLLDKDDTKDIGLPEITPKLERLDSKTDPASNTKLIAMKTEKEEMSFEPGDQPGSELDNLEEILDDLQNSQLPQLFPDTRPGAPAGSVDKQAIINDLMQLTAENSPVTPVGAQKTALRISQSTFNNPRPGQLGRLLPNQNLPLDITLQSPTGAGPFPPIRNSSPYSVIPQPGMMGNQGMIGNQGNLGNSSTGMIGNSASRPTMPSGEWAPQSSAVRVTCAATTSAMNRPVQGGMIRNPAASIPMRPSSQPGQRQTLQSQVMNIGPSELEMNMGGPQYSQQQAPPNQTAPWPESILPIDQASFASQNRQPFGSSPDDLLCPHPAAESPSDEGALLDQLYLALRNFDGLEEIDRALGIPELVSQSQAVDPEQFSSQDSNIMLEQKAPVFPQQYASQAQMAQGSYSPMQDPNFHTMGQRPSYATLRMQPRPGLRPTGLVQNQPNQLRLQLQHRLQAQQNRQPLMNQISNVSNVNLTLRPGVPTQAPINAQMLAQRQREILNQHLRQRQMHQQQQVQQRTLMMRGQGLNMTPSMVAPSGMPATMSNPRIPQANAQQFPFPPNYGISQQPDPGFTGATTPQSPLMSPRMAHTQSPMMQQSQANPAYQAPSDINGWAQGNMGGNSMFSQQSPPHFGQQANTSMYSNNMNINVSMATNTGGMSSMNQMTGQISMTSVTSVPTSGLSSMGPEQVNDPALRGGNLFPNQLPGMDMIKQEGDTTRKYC
Chain of Nuclear receptor coactivator 1 (Homo sapiens) (Q15788 whole entry, looked up, the tested form may be a part): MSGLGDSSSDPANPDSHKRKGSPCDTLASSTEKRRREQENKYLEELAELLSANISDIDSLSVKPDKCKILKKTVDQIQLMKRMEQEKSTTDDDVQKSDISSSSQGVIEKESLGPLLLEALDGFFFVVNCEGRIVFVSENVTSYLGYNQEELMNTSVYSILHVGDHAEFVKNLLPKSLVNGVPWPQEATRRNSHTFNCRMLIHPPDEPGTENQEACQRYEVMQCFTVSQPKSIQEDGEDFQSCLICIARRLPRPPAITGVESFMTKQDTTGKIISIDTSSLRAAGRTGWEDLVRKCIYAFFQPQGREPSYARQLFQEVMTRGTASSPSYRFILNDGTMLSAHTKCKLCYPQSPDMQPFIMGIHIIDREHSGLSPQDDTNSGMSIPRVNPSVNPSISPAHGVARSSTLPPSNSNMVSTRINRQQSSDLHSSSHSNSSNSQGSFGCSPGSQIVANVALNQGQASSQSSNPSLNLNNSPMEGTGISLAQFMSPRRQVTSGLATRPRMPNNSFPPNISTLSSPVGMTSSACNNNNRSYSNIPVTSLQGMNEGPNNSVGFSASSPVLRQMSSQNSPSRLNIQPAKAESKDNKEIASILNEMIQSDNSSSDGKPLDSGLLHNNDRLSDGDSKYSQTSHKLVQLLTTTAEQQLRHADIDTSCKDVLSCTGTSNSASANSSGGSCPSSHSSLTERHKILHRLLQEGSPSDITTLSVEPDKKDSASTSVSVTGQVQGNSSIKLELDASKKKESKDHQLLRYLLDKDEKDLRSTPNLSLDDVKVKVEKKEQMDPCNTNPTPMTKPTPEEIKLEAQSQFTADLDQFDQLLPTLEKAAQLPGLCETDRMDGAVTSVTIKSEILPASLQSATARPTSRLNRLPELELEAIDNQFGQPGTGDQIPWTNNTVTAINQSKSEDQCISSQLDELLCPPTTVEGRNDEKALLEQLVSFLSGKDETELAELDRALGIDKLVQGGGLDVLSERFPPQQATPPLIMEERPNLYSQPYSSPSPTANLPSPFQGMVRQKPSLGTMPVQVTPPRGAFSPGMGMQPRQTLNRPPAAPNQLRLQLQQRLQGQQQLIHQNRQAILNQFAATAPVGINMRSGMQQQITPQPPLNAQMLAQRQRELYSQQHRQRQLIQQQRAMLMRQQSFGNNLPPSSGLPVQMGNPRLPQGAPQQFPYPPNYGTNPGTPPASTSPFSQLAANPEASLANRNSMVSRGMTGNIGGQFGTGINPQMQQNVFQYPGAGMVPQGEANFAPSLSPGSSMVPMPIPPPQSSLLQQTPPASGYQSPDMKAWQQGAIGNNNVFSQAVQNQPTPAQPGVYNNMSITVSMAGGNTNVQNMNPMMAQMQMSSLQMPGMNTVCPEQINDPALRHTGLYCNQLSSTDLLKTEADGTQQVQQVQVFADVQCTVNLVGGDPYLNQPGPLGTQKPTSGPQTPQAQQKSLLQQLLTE
Chain of Steroidogenic factor 1 (Homo sapiens) (Q13285 whole entry, looked up, the tested form may be a part): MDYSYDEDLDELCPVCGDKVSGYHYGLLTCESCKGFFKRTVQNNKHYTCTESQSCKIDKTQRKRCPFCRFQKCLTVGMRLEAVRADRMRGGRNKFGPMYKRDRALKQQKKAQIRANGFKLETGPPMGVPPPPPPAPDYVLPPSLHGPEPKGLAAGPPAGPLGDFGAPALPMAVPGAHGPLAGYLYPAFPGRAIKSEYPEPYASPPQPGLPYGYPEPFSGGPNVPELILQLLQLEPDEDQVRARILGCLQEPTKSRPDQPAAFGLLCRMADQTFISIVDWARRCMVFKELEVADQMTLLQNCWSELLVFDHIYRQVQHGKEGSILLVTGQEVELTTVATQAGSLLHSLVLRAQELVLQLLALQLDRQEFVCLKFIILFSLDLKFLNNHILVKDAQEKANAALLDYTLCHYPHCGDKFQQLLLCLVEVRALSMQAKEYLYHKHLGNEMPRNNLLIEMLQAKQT
Chain of Nuclear receptor subfamily 5 group A member 2 (Homo sapiens) (O00482 whole entry, looked up): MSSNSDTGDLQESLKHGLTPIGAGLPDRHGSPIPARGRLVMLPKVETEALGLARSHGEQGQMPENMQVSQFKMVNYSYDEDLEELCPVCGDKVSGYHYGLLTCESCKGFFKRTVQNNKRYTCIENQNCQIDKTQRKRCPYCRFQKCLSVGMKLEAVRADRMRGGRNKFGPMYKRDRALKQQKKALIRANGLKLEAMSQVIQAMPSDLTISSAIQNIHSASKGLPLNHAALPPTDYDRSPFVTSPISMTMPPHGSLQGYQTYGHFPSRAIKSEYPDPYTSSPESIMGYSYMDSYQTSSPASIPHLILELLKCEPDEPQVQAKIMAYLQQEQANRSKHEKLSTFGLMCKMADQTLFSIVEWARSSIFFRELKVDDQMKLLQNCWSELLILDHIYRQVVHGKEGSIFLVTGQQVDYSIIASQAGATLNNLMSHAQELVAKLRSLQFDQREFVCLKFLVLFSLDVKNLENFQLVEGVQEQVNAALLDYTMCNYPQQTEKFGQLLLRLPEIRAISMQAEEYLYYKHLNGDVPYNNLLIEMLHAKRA

The term inhibition denotes the change of the read-out against control, counted positive when it falls. With `S=C(NCCCCN(Cc1ccc(Cl)cc1)c1ccc(Br)cn1)NCCCc1cnc[nH]1`, the inhibition was 93.1% (active) in experiment [1]; 72.5% (active) in experiment [2]; 76.5% (active) in experiment [3]; 60.9% (active) in experiment [4]; 90.1% (active) in [5]; 103% (active) in experiment [6]. For the same compound, the inhibition in [7] was 96.7% (active); in experiment [8] it was 86.5% (active); in experiment [9], 23.1%; in experiment [10], 54.5% (active).

For `Cc1ccc(NC(=O)c2cc(C)n(-c3ccccc3)c2C)cc1`, the inhibition in experiment [1] is 43.4% (active); in experiment [2], 23.7%; in experiment [3], 1.09%; in experiment [4], -11.4%; in [5] it was 45.2% (active); in experiment [6], -63.5%. In addition, the inhibition was 20.4% in [7], -42.7% in experiment [8], 61.3% (active) in experiment [9] and 69.8% (active) in [10].

Turning to `COCC(=O)OC1CCn2c1nc1c2C(=O)C(C)=C(NC(C)=O)C1=O` (stereo not given), the inhibition in experiment [1] was 91.9% (active); in experiment [2], 86.7% (active); in experiment [3], 75.1% (active); in experiment [4] it was 85.7% (active); in experiment [5], 80.1% (active); in [6] it was 99.7% (active). The inhibition in [7] was 86.6% (active); in experiment [8], 90.8% (active); in experiment [9], 57.3% (active); in experiment [10], 73.5% (active).

Consider `S=C(Nc1ccccc1)Nc1ccc(OCc2ccc(Cl)cc2Cl)cc1`, for which the inhibition was 46.7% (active) in experiment [1]; 25.4% in [2]; 43.6% in experiment [3]; 24.4% in experiment [4]; 63.4% (active) in experiment [5]; 72.3% (active) in experiment [6]. Besides, the inhibition in [7] was 59.5% (active); in experiment [8], 39.4% (active); in [9], 83.7% (active); in [10] it was 93.9% (active).

`Cc1ccc(C(=O)O/N=C(\N)c2ccccn2)c(C)c1`: the inhibition is 60% (active) in experiment [1]; 42.3% (active) in experiment [2]; 15% in experiment [3]; 28.9% (active) in experiment [4]; 33.2% (active) in [5]; 9.46% in experiment [6]. For the same compound, the inhibition in experiment [7] was 36.5%; in experiment [8], 13.6%; in experiment [9], 71.3% (active); in [10], 86% (active).

As for `O=C(O)C1CCCCC1C(=O)Nc1ccc2c(c1)OCCO2` (stereo not given), the inhibition in [1] is -6.32%; in experiment [2], -0.43%; in experiment [3] it was -18.1%; in [4], -13.8%; in experiment [5], -0.9%; in [6], -1.32%. The inhibition was -1.69% in [7], 0% in [8], -11.1% in experiment [9] and 26.9% in experiment [10].

With `COCCn1c(C)cc(C2=NNC(=Nc3ccccc3F)SC2)c1C`, the inhibition in experiment [1] was 57.4% (active); in [2] it was 52.3% (active); in experiment [3], 60.5% (active); in experiment [4] it was 28.1% (active); in [5], 54.2% (active); in experiment [6] it was -47%. For the same compound, the inhibition in experiment [7] was 63% (active); in experiment [8], -31.7%; in [9], 87.2% (active); in [10] it was 91.5% (active).

Turning to `COc1cccc(-c2nnc3n2N=C(C(C)(C)C)CS3)c1`, the inhibition was 89.1% (active) in [1]; 64.5% (active) in experiment [2]; 72.3% (active) in experiment [3]; 71.4% (active) in experiment [4]; 56.7% (active) in [5]; 64.9% (active) in experiment [6]. Also, the inhibition is 60.9% (active) in experiment [7], 75.4% (active) in experiment [8], 26.6% in experiment [9] and 73.7% (active) in [10].

Turning to `N#Cc1sc2nccc(Nc3ccccc3)c2c1N`, the inhibition in [1] was 87.1% (active); in [2], 62.4% (active); in experiment [3], 62.9% (active); in [4] it was 58.6% (active); in [5], 32.5% (active); in [6], 66.4% (active). The inhibition in [7] was 48.8% (active); in experiment [8], 79.6% (active); in experiment [9], 4.1%; in experiment [10], 52.2% (active).

For the compound `COc1ccc(S(=O)(=O)N2CCOCC2)cc1NC(=O)CCNC(=O)c1ccc([N+](=O)[O-])cc1`, the inhibition in [1] was 88.6% (active); in experiment [2], 60.8% (active); in [3], 75.6% (active); in [4], 33.3% (active); in experiment [5], 89.2% (active); in [6] it was 99.3% (active). For the same compound, the inhibition in experiment [7] is 95.5% (active); in experiment [8], 72.9% (active); in experiment [9], 4.19%; in experiment [10] it was 49.4% (active).

Regarding `Cc1ccc(NC(=O)O/N=C/c2c(C)nn(C(C)(C)C)c2C)cc1Cl`, the inhibition in [1] is 90.4% (active); in experiment [2] it was 88% (active); in [3], 87.3% (active); in experiment [4], 85.3% (active); in experiment [5], 88.2% (active); in [6] it was 93% (active). Further, the inhibition was 89.2% (active) in experiment [7], 86.5% (active) in [8], 94.6% (active) in experiment [9] and 98.3% (active) in experiment [10].

For the compound `COc1ccc(CC2C(=O)NC(C)C(=O)N(C)C3Cc4ccc(cc4)Oc4cc(ccc4O)CC(C(=O)NC(C)C(=O)NC(C)C(=O)N2C)N(C)C3=O)cc1` (stereo not given), the inhibition is 97.6% (active) in experiment [1]; 96.4% (active) in [2]; 90.6% (active) in [3]; 95% (active) in [4]; 96% (active) in [5]; 110% (active) in [6]. Further, the inhibition in [7] is 98.6% (active); in [8], 97.2% (active); in [9], 82.2% (active); in experiment [10], 76.9% (active).

In the case of `Cc1ccc(N(Cc2cc(=O)[nH]c3ccccc23)C(=O)CCl)c(C)c1`, the inhibition was 55.3% (active) in [1]; 34.3% (active) in experiment [2]; 34.3% in experiment [3]; 24.6% in [4]; 37.3% (active) in [5]; 72.4% (active) in experiment [6]. For the same compound, the inhibition in experiment [7] is 75.5% (active); in experiment [8], 46% (active); in experiment [9], 44.4% (active); in experiment [10], 60% (active).

Turning to `O=C(CCC1CCCC1)Nc1ccc(C(=O)NCc2cccnc2)cc1`, the inhibition in experiment [1] is 88.5% (active); in [2], 43.3% (active); in experiment [3] it was 62.4% (active); in experiment [4], 24.4%; in experiment [5] it was 88% (active); in experiment [6], 98.7% (active). For the same compound, the inhibition in [7] is 94.8% (active); in experiment [8] it was 66.9% (active); in [9], -5.72%; in experiment [10] it was 48.6% (active).
